# Shown are actives, neighbours in structure and some others; about 9.3% of the full set was active somewhere.
# SMN2 splice enh = qHTS Assay for Enhancers of SMN2 Splice Variant Expression; HEK293 SMN2-luciferase splicing reporter, luminescence, 30-36 h; Potency, µM (series often up to 46.1 µM), for the others: at the top dose activity change, positive = activation, usual class: activators; hit rate 2.8% among 210,000; also: % of control where 0% means no effect; nearly all actives have a fitted effect of over 55% in size
#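 HEK293 cells carry an SMN2 […]–luciferase reporter in which exon 7 inclusion puts luciferase in frame. Cells were plated 10-12 h before compound addition, then incubated 30-36 h at 37C. ONE-Glo luminescence was read; sodium butyrate at 4.5 mM final served as control.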
# Rab9 prom act = qHTS Assay for Rab9 Promoter Activators | Huh7 Rab9 promoter-luciferase reporter, luminescence, 24 h | Potency, µM (top dose mostly 9.22 µM), for the others: at the top dose activation, negative = inhibition, most hits filed as activators | hit rate 2.8% among 320,000 | AID 485297, 2010; also: % of control where 0% means no effect; nearly all actives have a fitted effect of over 60% in size
#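 Huh7 reporter line, Rab9 promoter upstream of luciferase. Compound exposure 24 h at 37 °C in reduced-serum medium with 10% FBS. Read-out: luminescence.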
# NPC1 promoter act = qHTS Assay for NPC1 Promoter Activators | Huh7 NPC1 promoter luciferase reporter, 24 h | hit rate 2.4% among 320,000 | AID 485313, 2010 | Potency, µM (series often up to 9.22 µM), for the others: top-dose activation, hits mostly activators; also: % of control where 0% means no effect; nearly all actives have a fitted effect of over 60% in size
#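 Readout is luciferase luminescence, reflecting NPC1 promoter activation in stably transfected Huh7 cells after 24 h compound exposure at 37 °C in reduced-serum medium with 10% FBS.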
# FLuc modulator = qHTS profiling assay for firefly luciferase inhibitor/activator using purifed enzyme and Km concentrations of substrates (counterscreen for miR-21 project); purified FLuc, Km substrates, luminescence inhibition; Potency, µM (highest dose often 57.5 µM), for the others: at the highest dose activity change, negative = inhibition, actives largely listed as inhibitors; hit rate 6.9% among 360,000;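 also: plate controls were vehicle for no effect and reference inhibitor for full effect; nearly all actives have a fitted effect of over 55% in size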
# Target sequence (P08659 whole entry, looked up): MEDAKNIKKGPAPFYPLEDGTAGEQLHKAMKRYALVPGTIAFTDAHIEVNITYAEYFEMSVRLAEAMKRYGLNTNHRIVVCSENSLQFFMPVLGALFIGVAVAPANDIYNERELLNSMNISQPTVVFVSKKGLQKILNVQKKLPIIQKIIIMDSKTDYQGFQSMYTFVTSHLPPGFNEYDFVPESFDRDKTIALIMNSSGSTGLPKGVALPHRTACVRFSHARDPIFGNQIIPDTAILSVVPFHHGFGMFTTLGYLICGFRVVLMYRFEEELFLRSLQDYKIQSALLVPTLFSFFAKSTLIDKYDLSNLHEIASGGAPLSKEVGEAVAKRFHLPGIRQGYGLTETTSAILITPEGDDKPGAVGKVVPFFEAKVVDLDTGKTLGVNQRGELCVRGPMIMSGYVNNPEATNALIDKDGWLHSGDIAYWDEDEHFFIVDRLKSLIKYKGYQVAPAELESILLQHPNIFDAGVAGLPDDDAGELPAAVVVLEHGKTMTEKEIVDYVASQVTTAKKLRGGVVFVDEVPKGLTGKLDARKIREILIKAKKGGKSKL
#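 Biochemical qHTS of compounds, final roughly 60 µM downward over six points, against 10 nM purified firefly luciferase using Km concentrations of substrates (10 uM D-luciferin, 10 uM ATP) in Tris acetate pH 7.5 buffer; luminescence output.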
# ELG1 DNA repair = qHTS screen for small molecules that inhibit ELG1-dependent DNA repair in human embryonic kidney (HEK293T) cells expressing luciferase-tagged ELG1. hit rate 2.3% among 330,000. HEK293T ELG1-luciferase reporter, luminescence, 16 h; DNA damage induced by 5-fluorouridine. Potency, µM (top dose mostly 46.1 µM), for inactives: at the highest dose activity change, negative = inhibition, most hits filed as inhibitors; also: % is scaled to controls: 0 for no effect and ±100 for the full control effect; nearly all actives have a fitted effect of over 55% in size
#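 5-Fluorouridine DNA damage + compound/DMSO, 2,000 cells/well, 16 h, 37 °C/5% CO2. ONE-Glo, 30 min RT, luminescence. Readout = decrease in reporter signal.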
# ELG1 genotox = qHTS screen for small molecules that induce genotoxicity in human embryonic kidney (HEK293T) cells expressing luciferase-tagged ELG1; HEK293T ELG1-luciferase reporter, luminescence, 16 h; Potency, µM (titrated, usually from 46 µM), for inactives: top-dose activity change, positive = activation, usual class: activators; hit rate 1.3% among 330,000; AID 504466, 2011; also: % of control where 0% means no effect; nearly all actives have a fitted effect of over 60% in size
#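 Step 1: seed 2,000 HEK293T ELG1-luciferase cells per well. Step 2: add compound or DMSO, incubate 16 hr at 37 °C. Step 3: ONE-Glo, 30 min at room temperature, read luminescence.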
# Starred values were filed as active, the others as inactive; ? = inconclusive; nt = no result given; [ ] = remark or other dose. Calls follow the shape of the dose curve; as a rule, active = well fitted curve in the direction sought with a large enough effect; inconclusive = small, poorly fitted or top-dose-only effect, or another doubt; inactive = no such curve, though single readings can be large; an effect the other way counts as inactive or inconclusive. Potency is read from the fitted curve at half-maximal effect.
SMILES,SMN2 splice enh,Rab9 prom act,NPC1 promoter act,FLuc modulator,ELG1 DNA repair,ELG1 genotox
Cc1c(C)c2cc(Cl)c(O)c(CN3CCCC(C)C3)c2oc1=O (stereo unspecified),-7%,-4%,0%,0%,13%,1%
COc1cccc(-c2cc(C(=O)N3CCN(c4ncccn4)CC3)c3ccccc3n2)c1,35µM*,2%,11%,?,?,-13%
COc1ccc(/C=C2\SC(=S)N(CC(=O)OCC(=O)Nc3ccc(C)cc3Cl)C2=O)cc1,nt,22%,4%,12µM*,2%,3%
CC1N(C)c2cc(NC(=O)c3cccs3)c(P(=O)(Nc3ccc([N+](=O)[O-])cc3)N3CCOCC3)cc2C1(C)C (stereo unspecified),19%,2%,-4%,-2%,18µM*,-9%
CCOC(=O)N1CCC(c2cc(=O)n3[nH]ccc3n2)CC1,-5%,-1%,4%,0%,-2%,0%
CC(=O)N1/C(=C/c2ccc(N(C)C)cc2)C(=O)c2ccccc21,-38%,0%,1%,17µM*,?,-29%
O=C(Nc1ccc(NC(=O)c2cccc([N+](=O)[O-])c2)cc1)c1cccc([N+](=O)[O-])c1,nt,15%,16%,-18%,?,13%
O=C(NC(Cc1ccccc1)C(=O)O)/C(=C/c1ccc([N+](=O)[O-])cc1)NC(=O)c1ccccc1 (stereo unspecified),nt,1%,0%,-3%,4%,0%
CCOc1cc(C2NC(=O)c3c(sc4c3CCN(C)C4)N2)ccc1OC(=O)c1ccc(F)cc1 (stereo unspecified),-11%,nt,nt,-2%,nt,nt
O=C(c1ccccc1)c1ccc(N2CCOCC2)c(F)c1,?,3.5µM*,3.5µM*,11µM*,?,?
CCO[C@H]1OC(C(=O)N2CCN(Cc3ccc4c(c3)OCO4)CC2)=C[C@@H](C2CCCCC2)[C@@H]1CCCO,nt,0%,0%,0%,-12%,-7%
COc1ccc(OCc2cc(C(=O)NCc3cccc(C)n3)no2)c(Cl)c1,nt,?,?,24µM*,?,26%
Cc1ccc(NC2=C/C(=N/S(=O)(=O)c3cccs3)c3ccccc3C2=O)cc1,nt,?,?,?,?,-13%
Cc1ccc(/C=C2/NC(=O)N(Cc3ccccc3)C2=O)s1,-8%,14%,1%,-11%,?,13%
COc1cc(NC(=O)COc2cccc3c2OC(C)(C)C3)cc(OC)c1OC,nt,-18%,-4%,6%,13µM*,-8%
COCCNC(=O)c1cc(-c2ccc3c(c2)OCO3)on1,11µM*,2.5µM*,1.6µM*,6.7µM*,?,?
CC(=O)c1cc(C)ccc1OC(=O)c1cccnc1,20%,-4%,0%,4%,0%,-4%
Fc1ccc(Nc2nc(-c3ccncc3)cs2)cc1,?,?,?,?,?,-1%
c1ccc(C(Cc2nc(-c3cccnc3)no2)c2ccccc2)cc1,-1%,0%,-2%,-3%,?,-17%
Cc1cc(C(=O)O)ccc1N=Cc1c(O)ccc2ccccc12,nt,-4%,10%,0.76µM*,16%,1%
N#CCCn1nc(-c2ccccc2)cc1Nc1ccccc1NC(=O)C(F)(F)F,-8%,-1%,-1%,3%,-10%,0%
CC[n+]1ccccc1/C=C/c1ccc(N(C)C)cc1,-54%,-34%,-40%,-10%,?,-2%
O=C(COc1ccc(Br)cc1CO)Nc1ccc(S(=O)(=O)N2CCCC2)cc1,nt,-5%,1%,-4%,?,-9%
CC(C)C(CCNC1CCN(C)CC1)c1ccc(Cl)cc1 (stereo unspecified),nt,-16%,-13%,1%,23µM*,-21%
COc1ccc(-c2cc(-c3cccs3)nc(OC)c2C#N)cc1OC,-12%,0%,-1%,1%,18µM*,0%
SMILES,SMN2 splice enh,Rab9 prom act,NPC1 promoter act,FLuc modulator,ELG1 DNA repair,ELG1 genotox
COc1ccc(NC(=O)C23CC4CC(CC(Cl)(C4)C2)C3)cc1S(=O)(=O)N1CCOCC1,nt,nt,nt,nt,16µM*,-5%
COc1ccc(S(=O)(=O)c2ccc(OC)cc2)cc1,-12%,-5%,-3%,0%,-11%,4%
O=C1OCCC1Sc1nnc(-c2ccc(Cl)cc2Cl)o1 (stereo unspecified),nt,-4%,0%,1.3µM*,-22%,-5%
CCOc1ccc(N(CC(=O)NCCSCc2ccccc2Cl)S(C)(=O)=O)cc1,nt,1%,2%,3%,-25%,-10%
CN(C)c1ccc(NC(=O)c2cnsn2)cc1,nt,?,?,3µM*,?,?
CCOC(=O)c1sc(-c2ccccc2)cc1N,?,?,?,13µM*,?,13µM*
Cc1cc(C(=O)CSc2ccccc2)cc(C)c1O,nt,0%,?,19µM*,?,?
Cc1ccc2nc(NC3=NCN(Cc4ccccc4)CN3)nc(C)c2c1,0%,2%,-4%,3%,-3%,-1%
Cc1ccc(Nc2nnc(-c3ccccc3N)o2)cc1C,nt,3.5µM*,3.5µM*,2.7µM*,?,?
COc1cccc(NC(=O)c2ccc3nsnc3c2)c1,nt,?,?,12µM*,?,?
O=C(CSc1nnc(NC(=O)C2CC2)s1)NCc1ccco1,24%,-3%,0%,-8%,7%,0%
CCCCNC(=S)N(CCN(CC)CC)Cc1cc2cc3c(cc2[nH]c1=O)OCO3,nt,-7%,1%,0%,-2%,-5%
Fc1cc(Br)ccc1NC(=S)Nc1ccccc1,18µM*,?,?,19µM*,?,9%
C=CCNc1nc(-c2ccc(O)c(C(N)=O)c2)cs1,3%,4%,2%,?,?,?
O=C(N/N=C/C(Br)=C/c1ccccc1)c1cnccn1,nt,3.5µM*,19%,6µM*,0%,?
CC(=O)N1CC=CC1(CC(C)C)C(=O)NCc1cc(F)cc(C(F)(F)F)c1 (stereo unspecified),-10%,-11%,-1%,-3%,20%,2%
CC(=O)Nc1ccc(NC(=O)CSc2ccc3nnc(CCNS(=O)(=O)c4ccc(C)cc4)n3n2)cc1,nt,-2%,1%,0%,-2%,1%[9.26 µM]
Cc1ccc2c(=O)cc(CSCC(=O)Nc3nnc(C)s3)[nH]c2c1,nt,nt,nt,4%,nt,nt
